Data published in PubChem BioAssay (NCI).
Compounds without any hit were thinned out: in the full panel of roughly 83,000, 20% have a hit.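 Note: values are percent growth. 100 is the growth of untreated cells, values between 100 and 0 indicate rising inhibition; between -100 and 0 indicates cell death.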 The source made the active and inactive calls. How the source made its calls: active means growth percent below 10; inactive means the rest.

Legend:
Test in all cases: NCI-60 one-dose screen, 48 h (100 = growth as untreated, 0 = no growth, -100 = all killed)
HT29 colon = settings: 10 µM unless noted
SNB-75 CNS = settings: 10 µM unless noted
SNB-19 CNS = settings: 10 µM unless noted
U251 CNS = settings: 10 µM unless noted
PC-3 prostate = settings: 10 µM unless noted
SK-MEL-5 melanoma = settings: 10 µM unless noted
UACC-62 melanoma = settings: 10 µM unless noted
LOX IMVI melanoma = settings: 10 µM unless noted
SK-MEL-28 melanoma = settings: 10 µM
SK-MEL-2 melanoma = settings: 10 µM unless noted

Measured: growth

CC1(C)CC2(C)OC2C2(C1)N=NC(=Nc1ccccc1)O2 (stereo not given)
inactive: HT29 colon 25.1% | SNB-75 CNS 84.8% | SNB-19 CNS 86% | U251 CNS 84.4% | PC-3 prostate 62.5% | SK-MEL-5 melanoma 61.5% | UACC-62 melanoma 73.1% | SK-MEL-28 melanoma 70.3% | SK-MEL-2 melanoma 76.6%
active: LOX IMVI melanoma -51.9%

O=c1oc2ccc(Br)cc2c(=O)n1-c1ccc(Br)cc1F
active: SNB-75 CNS -42.4% | U251 CNS -5.99% | PC-3 prostate -4.81% | SK-MEL-5 melanoma -84.8% | UACC-62 melanoma -40.7% | LOX IMVI melanoma 2.66% | SK-MEL-28 melanoma -22.6% | SK-MEL-2 melanoma -18%
inactive: HT29 colon 34.8% | SNB-19 CNS 16.9%

COc1ccc(Cn2c(Br)c3c(c2-c2cc(OC)c(OC)c(OC)c2)CCc2sc(NC(C)=O)nc2-3)cc1
inactive: HT29 colon 33.7% | SNB-75 CNS 25.3% | SNB-19 CNS 41% | U251 CNS 39.2% | PC-3 prostate 43.7% | SK-MEL-5 melanoma 16.6% | UACC-62 melanoma 29.7% | LOX IMVI melanoma 33.3% | SK-MEL-28 melanoma 39.2% | SK-MEL-2 melanoma 55.6%

O=c1cc(NC2CCN(CCCc3ccccc3)CC2)c2cc(Cl)ccc2o1
active: HT29 colon -12.9% | SNB-75 CNS -5.24% | U251 CNS -24.7% | PC-3 prostate 0% | SK-MEL-5 melanoma -54.6% | UACC-62 melanoma 9.81% | LOX IMVI melanoma -1.07% | SK-MEL-28 melanoma 8.62% | SK-MEL-2 melanoma -44%
inactive: SNB-19 CNS 25.6%

COc1cccc(C(=O)NC(c2ccc(C)cc2)c2cc(Cl)c3cccnc3c2O)c1 (stereo not given)
active: U251 CNS 3.81% | SK-MEL-5 melanoma -56.8% | UACC-62 melanoma -20% | LOX IMVI melanoma 6.79%
inactive: HT29 colon 24.1% | SNB-75 CNS 28.8% | SNB-19 CNS 12.5% | PC-3 prostate 22.8% | SK-MEL-28 melanoma 44% | SK-MEL-2 melanoma 22.8%

CCCN1CCN(c2ccc3nc(-c4ccc5nc(-c6cc(OC)ccc6OC)[nH]c5c4)[nH]c3c2)CC1
inactive: SNB-75 CNS 90.9% | SNB-19 CNS 115% | U251 CNS 85.8% | PC-3 prostate 103% | SK-MEL-5 melanoma 99.5% | UACC-62 melanoma 110% | SK-MEL-28 melanoma 99.4% | SK-MEL-2 melanoma 118%
active: HT29 colon -23.2% | LOX IMVI melanoma -83.3%

O=C(Nc1ccc(Cl)cc1F)c1cc(Br)ccc1O
inactive: HT29 colon 42.4% | SNB-19 CNS 20.4% | LOX IMVI melanoma 16.1% | SK-MEL-28 melanoma 13.2%
active: SNB-75 CNS -13.6% | U251 CNS 1.1% | PC-3 prostate -0.306% | SK-MEL-5 melanoma -87.2% | UACC-62 melanoma -21.8% | SK-MEL-2 melanoma -16.3%

CCN1C(=O)N(CC)C2C1NC(=S)N2/N=C/C=C/c1ccccc1OC (stereo not given)
inactive: SNB-75 CNS 44.8% | SNB-19 CNS 26.5% | U251 CNS 20.8% | PC-3 prostate 25.2% | UACC-62 melanoma 25.8% | LOX IMVI melanoma 21.1% | SK-MEL-28 melanoma 56.7% | SK-MEL-2 melanoma 32.6%
active: HT29 colon 2.77% | SK-MEL-5 melanoma -40.7%

CCCCN1CCN(c2ccc3nc(-c4ccc5nc(-c6ccc(OC)c(OC)c6)[nH]c5c4)[nH]c3c2)CC1
active: HT29 colon 5.94% | SNB-75 CNS 6.59% | SNB-19 CNS 0.577% | U251 CNS -45.3% | SK-MEL-5 melanoma -34.4% | UACC-62 melanoma -58.5% | LOX IMVI melanoma -81.4% | SK-MEL-28 melanoma -71.2% | SK-MEL-2 melanoma -51.2%
inactive: PC-3 prostate 14.3%

O=c1c2cc(F)ccc2sc2c(NCCN3CCCC3)nc3ccccc3c12
inactive: HT29 colon 13.9% | SNB-75 CNS 77.6% | SNB-19 CNS 69.2% | U251 CNS 35.7% | PC-3 prostate 61% | SK-MEL-5 melanoma 79.7% | UACC-62 melanoma 38.2% | LOX IMVI melanoma 28.4% | SK-MEL-28 melanoma 71.6% | SK-MEL-2 melanoma 91%

O=C(Nc1ccc(Cl)cc1F)c1cc(F)ccc1O
inactive: HT29 colon 10.3% | SNB-19 CNS 22.8%
active: SNB-75 CNS -12.4% | U251 CNS -4.4% | PC-3 prostate 3.1% | SK-MEL-5 melanoma -84.4% | UACC-62 melanoma -7.35% | LOX IMVI melanoma 9.69% | SK-MEL-28 melanoma 7.52% | SK-MEL-2 melanoma -29.8%

COc1cccc2cc(N(C)c3nc(C)nc4ccsc34)ccc12
inactive: SNB-75 CNS 36% | SNB-19 CNS 24.1% | U251 CNS 11.7% | PC-3 prostate 12.7% | UACC-62 melanoma 43.4% | LOX IMVI melanoma 16.3% | SK-MEL-28 melanoma 58.9% | SK-MEL-2 melanoma 13.1%
active: HT29 colon -10.3% | SK-MEL-5 melanoma -63%

C1=CC2(C=C1)OC21CCC2(C=CC3(C2)OC3C2CCCCC2)CC1 (stereo not given)
inactive: HT29 colon 110% | SNB-75 CNS 94.2% | SNB-19 CNS 104% | U251 CNS 99.5% | PC-3 prostate 101% | SK-MEL-5 melanoma 106% | UACC-62 melanoma 99.7% | LOX IMVI melanoma 92.5% | SK-MEL-28 melanoma 105% | SK-MEL-2 melanoma 104%

COc1cc(/C=C2\CCC/C(=C\c3cc(CN4CCCCC4)c(O)c(OC)c3)C2=O)cc(CN2CCCCC2)c1O
inactive: HT29 colon 13.3% | SNB-75 CNS 89.8% | SNB-19 CNS 80.7% | U251 CNS 70.1% | PC-3 prostate 82.7% | SK-MEL-5 melanoma 92.6% | UACC-62 melanoma 91.5% | LOX IMVI melanoma 66.9% | SK-MEL-28 melanoma 93.6% | SK-MEL-2 melanoma 101%

COc1ccccc1C(=O)O/N=C(\N)Cc1cccc2ccccc12
inactive: HT29 colon 77.7% | SNB-75 CNS 67% | SNB-19 CNS 87.7% | U251 CNS 90.9% | PC-3 prostate 78.6% | SK-MEL-5 melanoma 70.4% | UACC-62 melanoma 83.3% | LOX IMVI melanoma 70.6% | SK-MEL-28 melanoma 114% | SK-MEL-2 melanoma 89.6%

Cc1ccc(Nc2nc(N)c3ccccc3n2)cc1Cl
inactive: HT29 colon 27.4% | SNB-75 CNS 95.2% | SNB-19 CNS 84.4% | U251 CNS 61.8% | PC-3 prostate 60.4% | SK-MEL-5 melanoma 60.2% | UACC-62 melanoma 53.9% | LOX IMVI melanoma 40.4% | SK-MEL-28 melanoma 102% | SK-MEL-2 melanoma 50.9%

COc1cc(NC(=O)CCSc2nc3ccccc3c(=O)n2CCc2ccccn2)cc(OC)c1OC
inactive: HT29 colon 102% | SNB-19 CNS 98.6% | U251 CNS 85.1% | PC-3 prostate 81.6% | SK-MEL-5 melanoma 87.8% | UACC-62 melanoma 84% | LOX IMVI melanoma 94.8% | SK-MEL-28 melanoma 83.3% | SK-MEL-2 melanoma 92.4%
active: SNB-75 CNS 8.5%
